Cav3 T inh = inhibitors of human Cav3.2 T-type calcium channel | Cav3.2-expressing cells, Fluo-4 calcium fluorescence FDSS; hits give low values | B-score at 10 µM | 100,000 tested, 4% active | AID 449739;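 active = single-dose well whose peak fluorescence ratio is a statistical outlier from its plate by either plate-standardised score or position-corrected B-score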
CYP2C19 inhib = human CYP2C19 inhibition | P33261 | CYP2C19 Supersomes, luciferin-H EGE luminescence, 30 min | inhibition, % at 5 µM | 96,000 tested, 21% active | AID 778;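 active = CYP2C19 inhibition above a set limit at 5 µM in the primary screen, cut at about 50% in these data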;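 also: plate controls were negative control wells for no effect and 2.5 mM tranylcypromine positive control for full effect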
CYP2C9 inh = blocks human cytochrome P450 2C9 | CYP2C9 Supersomes, luciferin-H conversion, luminescence | inhibition, % at 5 µM | 96,000 tested, 20% active;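 active = blocking of liver enzyme CYP2C9 beyond about 50% at 5 µM, limit read from the data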
Target sequence (P11712 whole entry, looked up): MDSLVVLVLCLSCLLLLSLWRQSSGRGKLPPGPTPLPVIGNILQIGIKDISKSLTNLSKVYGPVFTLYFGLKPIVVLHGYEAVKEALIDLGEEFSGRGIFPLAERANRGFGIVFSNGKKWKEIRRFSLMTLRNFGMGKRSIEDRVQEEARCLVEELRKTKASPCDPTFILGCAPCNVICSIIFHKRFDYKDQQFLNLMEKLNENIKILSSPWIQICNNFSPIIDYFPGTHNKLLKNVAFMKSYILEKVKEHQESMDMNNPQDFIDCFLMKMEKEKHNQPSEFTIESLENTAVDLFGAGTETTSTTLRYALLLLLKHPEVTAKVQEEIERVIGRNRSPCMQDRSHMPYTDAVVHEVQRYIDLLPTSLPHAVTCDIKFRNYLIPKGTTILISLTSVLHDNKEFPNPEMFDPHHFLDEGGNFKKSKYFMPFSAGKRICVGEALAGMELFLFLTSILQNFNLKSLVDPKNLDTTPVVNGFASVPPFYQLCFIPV
CYP2C9 act = increases human cytochrome P450 2C9 activity | activation factor at 5 µM | 96,000 tested, 1.4% active | P11712 | recombinant CYP2C9, luciferin-H conversion, luminescence; hits give high values; factor 1 = untreated enzyme, 0 = blocked;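 active = activation factor of 2 or more for CYP2C9 at a 5 µM dose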;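 also: 0 = sulfaphenazole-blocked wells and 1 = vehicle-only wells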
CYP2C19 activ = cytochrome P450 2C19 (human) activation; P33261; recombinant CYP2C19, luciferin-H EGE luminescence; hits give high values; 0 = fully inhibited enzyme, 1 = untreated enzyme; activation factor at 5 µM; 96,000 tested, under 10 active; AID 1025;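 active = activation factor of at least 2 at 5 µM in the primary screen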;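 also: 0 = wells with 2.5 mM tranylcypromine and 1 = vehicle-only wells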
* marks the source's active call; other numbers are inactive results; / = not tested or not shown. Only some compounds are listed: those with a hit (about 27% of all), similar ones and a draw of the others.

SMILES	Cav3 T inh	CYP2C19 inhib	CYP2C9 inh	CYP2C9 act	CYP2C19 activ
O=C(NC(Cc1ccccc1)C(=O)OCC(=O)N1CCc2ccccc21)c1ccco1 (configuration not stated)	-4.7*	6	34	0.7	0.9
Cn1nnnc1SCc1ccc(F)cc1	0.15	56*	-5	1.1	0.4
CCc1ccccc1SCc1noc(C(=O)NCC2CCCO2)c1C(=O)O (configuration not stated)	1.1	22	1	1	0.8
COc1ccc(OCCOC(=O)Nc2ccccc2)cc1	-3	82*	45	0.6	0.2
Cc1ccc(C)c(S(=O)(=O)N2CCN(CC(=O)NC(=O)NCc3ccccc3)CC2)c1	-4	21	-123	2.2*	0.8
CC(C)c1c(O)nc(SCCC(=O)O)[nH]c1=O	0.2	0	-4	1	1
Cn1nnc2cc(C(=O)N3CCN(c4ccccc4)CC3)ccc21	0.19	34	10	0.9	0.7
CCN(CC)S(=O)(=O)c1cccc(-c2nnc(SC(C)C(=O)NCCC3=CCCCC3)o2)c1 (configuration not stated)	-2.9*	/	/	/	/
CCOc1ccc(CCNS(=O)(=O)c2cnc[nH]2)cc1OCC	0.29	68*	94*	0.1	0.3
O=C(O)c1cccc(CSc2nnc(-c3ccco3)o2)c1	/	-5	-8	1.1	1.1
CCOC(=O)c1cnc(-n2nc(C)cc2C)nc1NCc1ccccc1	-0.98	37	68*	0.3	0.6
COc1cccc(CNC(=O)C2CCCN(c3nc4ccccc4o3)C2)c1 (configuration not stated)	0.037	28	27	0.7	0.7
O=C(NC1CC1)C1CCN(c2ncnc3c2sc2cccc(F)c23)CC1	2.5	61*	73*	0.3	0.4
COc1ccc(N/C=C\C(=O)c2ccc3c(c2)OCO3)cc1	-0.024	27	-19	1.2	0.7
CCN(CC)S(=O)(=O)c1cccc(-c2nnc(SCCCC(=O)c3ccccc3)o2)c1	-5.3*	76*	64*	0.4	0.2
O=C(NC1CC1)C1CCN(c2ccc(S(=O)(=O)N3CCOCC3)cc2)CC1	0.86	-2	74*	0.3	1
O=C(Nc1ccc(C(F)(F)F)cc1Cl)c1ccc(Cn2cc(Br)cn2)o1	-3.2	31	-25	1.2	0.7
O=C(NCCNS(=O)(=O)c1cccc(C(F)(F)F)c1)c1cc(OCC(F)(F)F)ccc1OCC(F)(F)F	-0.0059	80*	16	0.8	0.2
CC1CCCN(S(=O)(=O)c2ccc(NC(=O)Cn3nnc(-c4ccccc4F)n3)cc2)C1 (configuration not stated)	-0.89	62*	99*	0	0.4
Cc1cccc(C)c1N(CC(=O)Nc1cc(Cl)ccc1Oc1ccccc1)S(C)(=O)=O	-5.6*	-4	66*	0.3	1
OC(CN1c2ccccc2Sc2ccccc21)Cn1nnc2ccccc21 (configuration not stated)	-0.54	100*	100*	0	0
O=C1c2ccccc2C(=O)N1n1c(=O)[nH]c2ccccc2c1=O	1.9	6	6	0.9	0.9
O=S(=O)(Nc1ccc(C(F)(F)F)cc1)c1cnc[nH]1	-0.82	99*	100*	0	0
O=C(NCc1cccnc1)C1CCCN(S(=O)(=O)c2ccccc2)C1 (configuration not stated)	0.31	87*	83*	0.2	0.1
COc1ccc(-c2oc3ncn4nc(Cc5ccccc5)nc4c3c2-c2ccc(OC)cc2)cc1	-1.6	16	34	0.7	0.8
SMILES	Cav3 T inh	CYP2C19 inhib	CYP2C9 inh	CYP2C9 act	CYP2C19 activ
O=C(c1ccco1)N1CCCSC1=Nc1ccccc1	-0.42	18	18	0.8	0.8
CCCCn1c(CN2CCN(C(=O)c3ccco3)CC2)nc2c1c(=O)n(C)c(=O)n2C	0.52	/	/	/	/
CCn1c(NC(=S)Nc2ccccc2)nc2ccccc21	-0.46	32	20	0.8	0.7
C=CCNc1nc2c(c(=O)[nH]c(=O)n2C)n1CCCCC	0.041	6	9	0.9	0.9
O=C(NCCCN1CCOCC1)c1onc(CSc2ccncc2)c1C(=O)NCCCN1CCOCC1	-0.28	/	/	/	/
CCOC(=O)C1=NN(c2ccccc2)C2(S1)SC(C(C)=O)=C(C)N2c1ccccc1 (configuration not stated)	-4.8*	-20	44	0.6	1.2
O=C(Nc1nnc(-c2ccccc2Cl)o1)c1cccnc1	0.45	0	82*	0.2	1
O=C(NCc1ccccc1)C1=C[C@H](C2CC2)C[C@H](OCCCCO)O1	-0.26	/	/	/	/
COC(=O)c1sc(S(=O)(=O)N2CCCCC2C(=O)O)c(C(=O)OC)c1C (configuration not stated)	0.49	-12	-14	1.1	1.1
O=C(CN1CCC(n2nnc3cc(F)ccc32)CC1)Nc1ccc2c(c1)CCC2	-5.6*	44	45	0.6	0.6
COc1ccc(Oc2cc(C(F)(F)F)cnc2C(N)=O)cc1	/	67*	36	0.6	0.3
CCN1C(=O)/C(=C2\SC(=S)N(CCCOC)C2=O)c2ccccc21	-0.52	3	52*	0.5	1
O=C(Nc1ccn(Cc2ccc(Cl)cc2)n1)c1ccc2c(c1)OCO2	-2.3	91*	92*	0.1	0.1
CC(=O)Nn1cnc2c(c1=O)C1(CCCCC1)Cc1ccccc1-2	-0.84	37	32	0.7	0.6
CCC(C(=O)O/N=C(\N)c1ccc(C)cc1)c1ccccc1 (configuration not stated)	-2.6	1	16	0.8	1
Cc1ccc(NC(=O)CSCCc2ccccn2)nc1	0.63	6	9	0.9	0.9
Cc1cc(C)nc(SCC2COc3ccccc3O2)n1 (configuration not stated)	-2.6	47	17	0.8	0.5
CCOC(=O)CN1C(=O)N[C@@H](c2ccco2)C(C(=O)OC)=C1C	0.77	/	/	/	/
CCN(CC)c1ccc(C2CC(=O)Nc3cc(OC)c(OC)cc32)cc1 (configuration not stated)	0.34	39	39	0.6	0.6
Cc1ccccc1OC(=O)C1C(c2ccccc2)C(C(=O)O)C1c1ccccc1 (configuration not stated)	-0.97	-6	2	1	1.1
C=CCn1c(SCCCc2ccccc2)nc2c1c(=O)[nH]c(=O)n2C	/	76*	63*	0.4	0.2
Fc1cc(Br)ccc1NC(=S)NCCc1ccccc1	-2.9	76*	45	0.5	0.2
Cc1sc(NC(=O)c2ccco2)c(CN2CCC(C)CC2)c1C	-5.2*	36	27	0.7	0.6

High-throughput results (PubChem)
